Values joined by “and” are separate entries in the source; they are usually repeats but may differ in a detail not shown here. Equal values may be shown once. Out of some 5,500 compounds screened, about 2,000 (36%) were called active. Roughly 18% stayed inconclusive and do not appear here. No stated cut-off is given here; in the data, active means normalized growth mostly below about 0.91 (no sharp cut-off); inconclusive means no clear call, values can overlap the other calls; inactive means mostly above about 0.92. The list shows a part of the results.
Test: chemical genetic growth profiling, strain panel (AID 1159580);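 further: tested at 20 µM; growth read once vehicle control cultures reached saturation at 30 °C; 1 = growth at the plate median or of vehicle wells; lower values mean less growth of the strain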
Conditions: S. cerevisiae deletion strains, growth OD

Measured: normalized growth

CC1(C)S[C@@H]2C(N3C(=O)[C@@H](c4ccccc4)NC3(C)C)C(=O)N2[C@H]1C(=O)O (some centres not stated)
inactive: locus YAL021C, strain ccr4, hits give low values 1.03 | locus YAL026C, strain drs2, hits give low values 1.02 | locus YAL030W, strain snc1, hits give low values 1 | locus YBL061C, strain skt5, hits give low values 1.02 | locus YBR009C, strain hhf1, hits give low values 1.03 | locus YBR021W, strain FUR4, hits give low values 0.994 | locus YBR023C, strain chs3, hits give low values 1.04 | locus YBR171W, strain sec66, hits give low values 1.04 | locus YBR229C, strain ROT2, hits give low values 1.01 | locus YBR231C, strain swc5, hits give low values 0.975 | locus YBR279W, strain paf1, hits give low values 1.02 | locus YCL011C, strain gbp2, hits give low values 1.03 | locus YCL016C, strain dcc1, hits give low values 1.06 | locus YCL029C, strain bik1, hits give low values 1.02 | locus YCL061C, strain MRC1, hits give low values 1.03 | locus YCL069W, strain vba3, hits give low values 1.02 | locus YCR088W, strain abp1, hits give low values 1.02 | locus YDL005C, strain med2, hits give low values 1.02 | locus YDL035C, strain GPR1, hits give low values 1 | locus YDL040C, strain nat1, hits give low values 1.01 | locus YDL074C, strain BRE1, hits give low values 1.02 | locus YDL101C, strain DUN1, hits give low values 1.01 | locus YDL185W, strain tfp1, hits give low values 1.02 | locus YDL192W, strain arf1, hits give low values 1.03 | locus YDR001C, strain nth1, hits give low values 1.01 | locus YDR069C, strain doa4, hits give low values 0.977 | locus YDR101C, strain arx1, hits give low values 1.01 | locus YDR137W, strain rgp1, hits give low values 1.11 | locus YDR159W, strain sac3, hits give low values 0.958 | locus YDR162C, strain NBP2, hits give low values 1 | locus YDR195W, strain ref2 1.01 | locus YDR297W, strain sur2, hits give low values 0.98 | locus YDR318W, strain mcm21, hits give low values 1.02 | locus YDR334W, strain swr1, hits give low values 1.02 | locus YDR335W, strain msn5, hits give low values 0.989 | locus YDR388W, hits give low values 1.03 | locus YDR392W, strain spt3, hits give low values 0.952 | locus YDR502C, strain sam2, hits give low values 1.03 | locus YEL003W, strain gim4, hits give low values 1.02 | locus YEL037C, strain rad23, hits give low values 1.02 | locus YEL061C, strain CIN8 (second series), hits give low values 1.02 | locus YEL061C, strain CIN8, hits give low values 1.01 | locus YER015W, strain faa2, hits give low values 1 | locus YER016W, strain bim1, hits give low values 1.01 | locus YER110C, hits give low values 1.04 | locus YER111C, strain swi4, hits give low values 1.03 | locus YER155C, strain BEM2 (second series), hits give low values 0.975 | locus YER155C, strain BEM2, hits give low values 1 | locus YER167W, strain BCK2, hits give low values 1 | locus YFR010W, strain ubp6, hits give low values 1.03 | locus YGL078C, strain dbp3, hits give low values 1.03 | locus YGL086W, strain mad1, hits give low values 0.996 | locus YGL167C, strain pmr1, hits give low values 1.02 | locus YGL173C, strain kem1, hits give low values 1.03 | locus YGL227W, strain vid30, hits give low values 1.02 | locus YGL240W, strain doc1, hits give low values 0.972 | locus YGL248W, strain PDE1, hits give low values 1.01 | locus YGL253W, strain hxk2, hits give low values 1.02 | locus YGR078C, strain PAC10, hits give low values 1 | locus YGR135W, strain pre9, hits give low values 1.04 | locus YGR252W, strain gcn5, hits give low values 1.01 | locus YHR013C, strain ard1, hits give low values 1.06 | locus YHR027C, strain rpn1, hits give low values 1.02 | locus YHR030C, strain SLT2, hits give low values 1.01 and 0.988 | locus YHR079C, strain IRE1 (second series), hits give low values 1.02 | locus YHR079C, strain IRE1, hits give low values 0.979 | locus YHR094C, strain hxt1, hits give low values 1.03 | locus YHR129C, strain ARP1, hits give low values 0.995 | locus YHR142W, strain chs7, hits give low values 1.05 | locus YHR200W, strain rpn10, hits give low values 1.03 | locus YIL066C, strain RNR3, hits give low values 1 | locus YIL073C, strain SPO22, hits give low values 1.06 | locus YIL125W, strain kgd1, hits give low values 1.02 | locus YIR030C, strain dcg1, hits give low values 1.03 | locus YJL092W, strain hpr5, hits give low values 1.02 | locus YJL095W, strain BCK1 (second series), hits give low values 0.987 | locus YJL095W, strain BCK1, hits give low values 1.02 and 0.98 | locus YJL115W, strain asf1, hits give low values 1.02 | locus YJL129C, strain trk1, hits give low values 1.04 | locus YJL134W, strain LCB3, hits give low values 1.01 | locus YJL154C, strain vps35, hits give low values 1.02 | locus YJL164C, strain tpk1, hits give low values 1.04 | locus YJL166W, strain qcr8, hits give low values 1.02 | locus YJL168C, strain set2, hits give low values 1.03 | locus YJL187C, strain SWE1 (second series), hits give low values 1 | locus YJL187C, strain SWE1, hits give low values 0.974 | locus YJR066W, strain TOR1, hits give low values 0.944 | locus YKL009W, strain mrt4, hits give low values 0.99 | locus YKL068W, hits give low values 1.01 | locus YKL085W, strain MDH1 (second series), hits give low values 1.02 | locus YKL085W, strain MDH1, hits give low values 1.02 | locus YKL160W, strain elf1, hits give low values 1.05 | locus YKR001C, strain vps1, hits give low values 1.04 | locus YKR026C, strain gcn3, hits give low values 1.02 | locus YKR091W, strain srl3, hits give low values 1.02 | locus YLL001W, strain dnm1, hits give low values 1.04 | locus YLL026W, hits give low values 1.02 | locus YLL041C, strain sdh2, hits give low values 1 | locus YLR027C, strain aat2, hits give low values 1 | locus YLR039C, strain RIC1, hits give low values 1.03 | locus YLR058C, strain SHM2, hits give low values 1.01 | locus YLR102C, strain apc9, hits give low values 1.03 | locus YLR113W, strain HOG1, hits give low values 1 | locus YLR221C, strain rsa3, hits give low values 1.03 | locus YLR258W, strain gsy2, hits give low values 0.999 | locus YLR262C, strain YPT6 (second series), hits give low values 1.11 | locus YLR262C, strain YPT6, hits give low values 1.05 | locus YLR268W, strain sec22, hits give low values 1.02 | locus YLR320W, strain mms22, hits give low values 1.08 | locus YLR330W, strain CHS5, hits give low values 1 | locus YLR342W, strain FKS1 (second series), hits give low values 0.997 | locus YLR342W, strain FKS1, hits give low values 1.03 | locus YLR357W, strain rsc2, hits give low values 1.01 | locus YLR370C, strain arc18, hits give low values 1 | locus YLR371W, strain rom2, hits give low values 1.01 | locus YLR384C, strain iki3, hits give low values 1.02 | locus YLR418C, strain cdc73, hits give low values 1.03 | locus YML016C, strain PPZ1, hits give low values 1.01 | locus YML032C, strain rad52, hits give low values 1.02 | locus YML120C, strain ndi1, hits give low values 1.05 | locus YML124C, strain tub3, hits give low values 1.02 | locus YMR058W, strain fet3, hits give low values 1.01 | locus YMR078C, strain ctf18, hits give low values 1.03 | locus YMR125W, strain sto1, hits give low values 1.03 | locus YMR129W, hits give low values 1.02 | locus YMR205C, strain PFK2, hits give low values 0.992 | locus YMR223W, strain ubp8, hits give low values 1.04 | locus YMR231W, strain pep5, hits give low values 1.02 | locus YMR263W, strain SAP30, hits give low values 1 | locus YMR307W, strain GAS1, hits give low values 1.01 | locus YNL067W, strain RPL9B, hits give low values 1.01 | locus YNL071W, strain lat1, hits give low values 1.03 | locus YNL183C, strain NPR1, hits give low values 0.95 | locus YNL209W, strain ssb2, hits give low values 1.02 | locus YNL233W, strain BNI4, hits give low values 1 | locus YNL248C, strain rpa49, hits give low values 1.03 | locus YNL250W, strain rad50, hits give low values 1.05 | locus YNL271C, strain bni1, hits give low values 1.04 | locus YNL298W, strain CLA4, hits give low values 1.04 | locus YNL307C, strain MCK1, hits give low values 1.03 | locus YNL322C, strain KRE1 (second series), hits give low values 1.05 | locus YNL322C, strain KRE1, hits give low values 1 | locus YNR049C, strain mso1, hits give low values 0.993 | locus YNR052C, strain pop2, hits give low values 1.02 | locus YOL006C, strain TOP1, hits give low values 1.03 | locus YOL012C, strain htz1 0.716 | locus YOL147C, strain pex11, hits give low values 1.03 | locus YOR001W, strain rrp6, hits give low values 1.01 | locus YOR061W, strain CKA2, hits give low values 1.01 | locus YOR069W, strain VPS5, hits give low values 1 | locus YOR070C, strain gyp1, hits give low values 1.03 | locus YOR080W, strain dia2, hits give low values 1.05 | locus YOR083W, strain WHI5, hits give low values 1.03 | locus YOR106W, strain vam3, hits give low values 1.02 | locus YOR136W, strain idh2, hits give low values 1.03 | locus YOR144C, strain elg1, hits give low values 1.02 | locus YOR184W, strain ser1, hits give low values 1.05 | locus YOR231W, strain MKK1, hits give low values 0.997 | locus YOR265W, strain rbl2, hits give low values 1.03 | locus YOR270C, strain vph1, hits give low values 1.08 | locus YOR290C, strain snf2, hits give low values 0.962 | locus YOR316C, strain cot1, hits give low values 1.03 | locus YPL051W, strain arl3, hits give low values 1.04 | locus YPL078C, strain atp4, hits give low values 1.03 | locus YPL106C, strain sse1, hits give low values 1.01 | locus YPL240C, strain hsp82, hits give low values 0.985 | locus YPL256C, strain CLN2, hits give low values 0.982 | locus YPR119W, strain clb2, hits give low values 1.03 | locus YPR141C, strain kar3, hits give low values 1.03 | locus YPR163C, strain tif3, hits give low values 1.04 | locus YPR167C, strain met16, hits give low values 1.02 | strain wtn01, hits give low values 1.04
